An excerpt weighted towards active compounds, which were near 9.2% of everything screened.
Rab9 prom act = Rab9 promoter activation; Huh7 Rab9 promoter-luciferase reporter, luminescence, 24 h; Potency, µM (top dose mostly 9.22 µM), without a hit: top-dose activation, negative = inhibition, most hits filed as activators; 2.8% of 320,000 active; AID 485297; further: % of control where 0% means no effect; nearly all actives have a fitted effect of over 60% in size
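Huh7 cells stably carrying a Rab9 promoter-luciferase reporter, 1500 cells per well in OP-MEM I with 10% FBS, treated with compound 24 hours at 37C. Luciferase activity read by luminescence after 10 minutes with Amplite reagent.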
FLuc modulator = firefly luciferase modulation, counter-screen for miR-21 project | 6.9% of 360,000 active | Potency, µM (titrated, usually from 57.5 µM), without a hit: at the highest dose activity change, negative = inhibition, usual class: inhibitors | AID 588342 | P08659 | purified FLuc, Km substrates, luminescence inhibition;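 further: plate controls were vehicle for no effect and reference inhibitor for full effect; nearly all actives have a fitted effect of over 55% in size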
Target sequence (P08659 whole entry, looked up): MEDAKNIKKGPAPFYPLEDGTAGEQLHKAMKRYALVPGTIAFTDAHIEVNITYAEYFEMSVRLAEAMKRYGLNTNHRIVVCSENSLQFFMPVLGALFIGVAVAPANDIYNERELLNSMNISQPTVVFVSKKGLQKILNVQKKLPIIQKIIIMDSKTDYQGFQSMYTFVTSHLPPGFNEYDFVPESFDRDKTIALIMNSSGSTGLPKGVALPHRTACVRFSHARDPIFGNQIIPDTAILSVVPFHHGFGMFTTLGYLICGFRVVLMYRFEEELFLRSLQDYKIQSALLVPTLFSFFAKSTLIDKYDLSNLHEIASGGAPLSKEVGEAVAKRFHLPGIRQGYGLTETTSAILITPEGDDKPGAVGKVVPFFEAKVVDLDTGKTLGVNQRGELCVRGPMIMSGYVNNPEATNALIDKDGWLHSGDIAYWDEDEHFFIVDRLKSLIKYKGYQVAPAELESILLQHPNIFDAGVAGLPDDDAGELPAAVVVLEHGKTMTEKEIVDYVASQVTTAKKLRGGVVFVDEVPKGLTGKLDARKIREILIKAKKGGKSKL
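Biochemical qHTS of compounds, final roughly 60 µM downward over six points, against 10 nM purified firefly luciferase using Km concentrations of substrates (10 uM D-luciferin, 10 uM ATP) in Tris acetate pH 7.5 buffer; luminescence output.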
ELG1 repair inh = blocks ELG1-dependent DNA repair in HEK293T cells | HEK293T ELG1-luciferase reporter, luminescence, 16 h; DNA damage induced by 5-fluorouridine | Potency, µM (highest dose often 46.1 µM), inactives show at the highest dose activity change, negative = inhibition, actives largely listed as inhibitors | 2.3% of 330,000 active; further: on the % scale 0 is the no-effect control and ±100 the full control effect; nearly all actives have a fitted effect of over 55% in size
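5-Fluorouridine DNA damage + compound/DMSO, 2,000 cells/well, 16 h, 37 °C/5% CO2. ONE-Glo, 30 min RT, luminescence. Readout = decrease in reporter signal.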
ELG1 genotoxic = genotoxicity induction in ELG1-luciferase HEK293T cells. 1.3% of 330,000 active. AID 504466. Potency, µM (highest dose often 46 µM), for inactives: at the top dose activity change, positive = activation, usual class: activators. HEK293T ELG1-luciferase reporter, luminescence, 16 h; further: % of control where 0% means no effect; nearly all actives have a fitted effect of over 60% in size
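Quantitative HTS format in 1536-well plates. HEK293T ELG1-luciferase reporter cells receive test compound and are incubated 16 hr at 37 °C, 5% CO2; ONE-Glo added, 30 min room temperature, then luminescence read.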
SMN2 splice up = enhancers of SMN2 splice variant expression; HEK293 SMN2-luciferase splicing reporter, luminescence, 30-36 h; AID 1458; 2.8% of 210,000 active; Potency, µM (series often up to 46.1 µM), without a hit: at the top dose activity change, positive = activation, actives largely listed as activators; further: % of control where 0% means no effect; nearly all actives have a fitted effect of over 55% in size
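HEK293 cells carry an SMN2 minigene-luciferase reporter in which exon 7 inclusion puts luciferase in frame. Cells were seeded at 2000 cells/well, attached for 10-12 hours, then exposed to compounds for 30-36 hours at 37C before ONE-Glo luminescence.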
NPC1 prom act = activators of NPC1 promoter. Huh7 NPC1 promoter luciferase reporter, 24 h. Potency, µM (top dose mostly 9.22 µM), for inactives: top-dose activation, actives largely listed as activators. 2.4% of 320,000 active. AID 485313; further: % of control where 0% means no effect; nearly all actives have a fitted effect of over 60% in size
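Cells: Huh7 expressing luciferase under the NPC1 promoter, 1500/well. Seeded 2 h, compound added, incubated 24 h at 37 °C. Luciferase reagent, 10 min ambient, then luminescence.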
* = called active by the depositor; ? = inconclusive; / = no result given; [ ] = another dose, or the depositor's remark. The call rests on the fitted dose curve; in most records, active means well fitted curve in the direction sought with a large enough effect; inconclusive means small, poorly fitted or top-dose-only effect, or another doubt; inactive means no such curve, though single readings can be large; an effect the other way counts as inactive or inconclusive. Potency means the concentration at half of the fitted maximal effect.

SMILES	Rab9 prom act	FLuc modulator	ELG1 repair inh	ELG1 genotoxic	SMN2 splice up	NPC1 prom act
CCN(CC)S(=O)(=O)c1ccc(-c2cn3cc(Cl)ccc3n2)cc1	20.4%	?	23.7%	5.7%	/	17.5%
N=c1oc2ccc(Br)cc2cc1C(=O)NC1CCCCCC1	0.3%	1.6%	11.3%	-7.9%	/	0.3%
c1ccc(Oc2ccc(-c3ccnc4ncnn34)cc2)cc1	-12.0%	-10.9%	?	10.3%	1.2%	-0.9%
CS(=O)(=O)NCC(c1ccco1)N1CCN(c2ccccc2)CC1 (configuration not stated)	/	-4.7%	/	/	/	/
Cc1ccc(C2(C)NC(=O)N(CC(=O)Nc3ccc(S(=O)(=O)Nc4nccs4)cc3)C2=O)cc1 (configuration not stated)	-0.9%	-0.7%	0.3%	2.0%	/	5.5%
COc1cc(OC)c(OC)cc1/C=N/NC(=O)CCc1c(C)n[nH]c1C	-7.4%	1.6%	?	-2.4%	/	3.4%
Cc1occc1C(=O)Nc1sc2c(c1C(N)=O)CCCCC2	?	2.69µM*	?	10.3µM*	?	?
COCCn1c(SCC(=O)N2CCCCC2)nc2c([nH]c3ccccc32)c1=O	3.4%	-1.0%	16.4µM*	-12.1%	/	4.0%
O=C(OCn1nnc2ccccc2c1=O)c1cc(-c2ccccc2)nc2ccccc12	-5.7%	-1.1%	0.8%	-0.2%	22.6%	-4.7%
CCN1CCN(Cc2ccc(OCc3ccccc3)cc2)CC1	16.8%[1.84 µM]	21.3µM*	?	10.3µM*	-35.1%	3.98µM*
O=C(Nc1ccccc1C(=O)O)c1ccc(NC(=O)C2CCCO2)cc1 (configuration not stated)	-1.8%	6.75µM*	9.8%	2.8%	/	-3.8%
Cc1nc2ccc(NC(=O)c3cncc(Br)c3)cc2s1	29.9%	?	23.1µM*	-5.8%	/	?
O=C(Nc1ccc2c(c1)OCO2)c1ccc(=O)[nH]n1	?	?	?	10.1%	/	27.8%
COc1cc(C(=O)OCC(=O)NCc2ccc(F)cc2)ccc1OCC(C)C	-0.4%	6.9%	1.6%	8.8%	/	-0.7%
O=C(CSc1nc2c(c(=O)n1-c1ccccc1)SCC2)NCC1CCCO1 (configuration not stated)	7.4%	5.3%	-2.2%	0.2%	/	-0.3%
Cc1ccc(-n2nc(C)c(C(=O)N3CCN(C(=O)c4ccco4)CC3)c2-n2cccc2)cc1	-4.9%	1.5%	2.8%	1.6%	/	-1.9%
O=c1c2c(nc3cc(-c4ccccc4)[nH]n13)CCC2	?	6.01µM*	?	?	11.2µM*	2.82µM*
CSc1nnc(C)c(=O)n1COC(=O)COc1ccc(Cl)cc1Cl	-5.0%	-11.3%	3.2%	4.4%	6.8%	-7.4%
CCC(C)[C@H](NC(=O)[C@H](Cc1ccccc1)n1c(=O)[nH]c2ccccc2c1=O)C(=O)N1CCC[C@@H]1C(=O)O (some centres not stated)	-1.2%	1.2%	?	2.4%	/	-1.6%
CC(=O)c1sc(NC(=O)c2ccc(C)c(C)c2)nc1C	1.78µM*	2.39µM*	?	5.4%	8.91µM*	1.58µM*
Cc1nn(CC(=O)Nc2ccc3c(c2)nc2n3CCN(C3CCCCC3)C2)c(=O)c2ccccc12	-1.9%	21.3µM*	-2.0%	0.7%	/	9.5%
O=C(NC1CC1)c1ccc(Cn2c(SCc3ccc(F)cc3)nc3cccnc32)cc1	/	1.69µM*	/	/	/	/
O=C(O)CCCN1C(=O)/C(=C/c2ccc(-c3nc4ccccc4s3)o2)SC1=S	-1.3%	-5.7%	?	13.5%	17.8µM*	10.5%
CCOc1ccc(C(=O)c2cn(CC(=O)Nc3cccc(OC)c3)c3cc4c(cc3c2=O)OCCO4)cc1	/	7.2%	/	/	-4.9%	/
COC(=O)c1sccc1NC(=O)Nc1ccccc1C	-5.9%	3.9%	9.4%	11.6%	/	-7.4%
SMILES	Rab9 prom act	FLuc modulator	ELG1 repair inh	ELG1 genotoxic	SMN2 splice up	NPC1 prom act
NC(=O)c1c(NC(=O)c2ccco2)sc2c1CCC2	2µM*	9.53µM*	?	11.2µM*	12.6µM*	3.55µM*
Cc1ccc(C(=O)Nc2ccc(N3CCN(C)CC3)cc2)cc1C	0.708µM*	3.38µM*	?	1.83µM*	/	0.794µM*
CCN(CC)P(=O)(Nc1cccc(C(F)(F)F)c1)c1ccc(N(C)C)cc1NC(=O)c1ccco1 (configuration not stated)	1.3%	-1.8%	20.6µM*	-16.6%	-21.9%	-14.8%
O=C(O)c1ccc(N/N=C/c2ccc(OC(=O)c3cccc(Cl)c3)cc2)cc1	?	19µM*	?	-3.8%	/	?
N/C(=N\OC(=O)c1csnn1)c1ccc(C(F)(F)F)cc1	?	19µM*	?	13.1%	/	?
COc1cc(/C=N/N=C(\N)c2nonc2N)cc(OC)c1O	1.3%	9.53µM*	?	?	/	-0.8%
COc1ccc(/C=N/N2CCN(C3c4ccccc4-c4ccccc43)CC2)cc1O	-0.8%	2.5%	-12.9%	2.5%	5.0%	-2.8%
Cc1cccc(OCc2nnc(NC(=O)c3cccs3)s2)c1	-1.3%	5.2%	-2.2%	2.6%	-19.7%	-2.3%
NC(=NC(=O)c1ccc(OC(F)(F)F)cc1)c1ccc(C(F)(F)F)cn1	-12.2%	0.8%	15.0%	-2.9%	/	-2.7%
COc1cc(/C=N/n2nnnc2Nc2ccccc2)cc(OC)c1OC	-2.1%	?	23.1µM*	-1.6%	14.0%	0.4%
COc1ccc(C)cc1NC(=O)C1CCN(S(=O)(=O)c2ccc3[nH]c4c(c3c2)CCCCC4)CC1	/	-0.4%	/	/	/	/
CCN1CCN(C(=O)C2(NC(=O)Nc3ccccc3Cl)CCCCC2)CC1	-1.6%	5.8%	-3.6%	4.8%	-19.1%	-5.9%
COc1ccc(C(=O)COC(=O)CCCC(=O)Nc2ccc(C(C)=O)cc2)cc1	/	5.36µM*	/	/	9.1%	/
CCc1ccccc1OCC(=O)Nc1cccc(S(=O)(=O)NC2=NCCC2)c1	1.2%	19µM*	2.6%	1.0%	/	1.7%
Cn1cccc1C(=O)OCc1cc(Cl)cc2c1OCOC2	?	13.5µM*	?	?	7.4%	?
CCOC(=O)C(=CN=C(N)Nc1nc2ccccc2o1)C(=O)OCC	?	-2.3%	?	?	/	?
Nc1c(C(=O)O)sc2nc(-c3ccccc3)cc(-c3ccc(Cl)cc3)c12	-2.9%	0.1%	?	-1.3%	/	2.0%
Cc1cc(OCc2cn3cccnc3n2)ccc1Cl	2.82µM*	21.3µM*	?	8.2µM*	11.2µM*	?
O=C(N1CCN(c2ccc(F)cc2)CC1)C1(c2cccs2)CCOCC1	0.2%	0.0%	7.5%	-1.2%	-12.3%	-3.7%
O=C(O)CCCN1C(=O)c2cccc3cccc(c23)C1=O	2.6%	-0.6%	?	-0.2%	/	-2.7%

Source: PubChem (National Center for Advancing Translational Sciences (NCATS))
